Some test systems named below: DU-145 prostate; K-562 leukemia; MALME-3M melanoma; MDA-MB-231 breast; RXF 393 renal; SF-268 CNS; SF-295 CNS; SF-539 CNS; M14 melanoma; HCT-15 colon; HT29 colon; SNB-75 CNS; SNB-19 CNS; U251 CNS; PC-3 prostate; UACC-62 melanoma; LOX IMVI melanoma; SK-MEL-28 melanoma; SK-MEL-5 melanoma.
Holding throughout (experiment): NCI-60 one-dose screen, 48 h (100 = growth as untreated, 0 = no growth, -100 = all killed)
Common to all, as to settings: 10 µM unless noted

Compounds without any hit were thinned out: in the full panel of roughly 83,000, 20% have a hit.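 Activity criterion: percent growth below 10, measured after cells in 96-well plates were exposed to a single compound concentration for 48 hours.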 A number with no mark means an inactive call. Calls of active or inactive are those of the source.

With `Cc1ccc(NC(=O)NC(=O)CSc2nc3ccccc3nc2C)cc1`, the growth in the assay with DU-145 prostate is 85%; in the assay with K-562 leukemia, 44.8%; with MALME-3M melanoma it was 71.1%; in the assay on MDA-MB-231 breast it was 73.1%; in the assay on RXF 393 renal it was 90.4%; in the assay on SF-268 CNS, 86.5%. Moreover, the growth is 43.7% with SF-295 CNS; 65.5% in the assay on SF-539 CNS; 74.9% with M14 melanoma; 89% in the assay on HCT-15 colon; 67.5% in the assay with HT29 colon; 70.8% with SNB-75 CNS. Further, the growth was 80.8% with SNB-19 CNS; 84.2% in the assay with U251 CNS; 67% with PC-3 prostate; 52.5% with UACC-62 melanoma; 58.8% in the assay on LOX IMVI melanoma; 75.2% with SK-MEL-28 melanoma.
With `CCN1CCN(c2nc(C)cc(N(CCNc3ccnc4cc(Cl)ccc34)Cc3ccc4c(c3)OCO4)n2)CC1`, the growth was 40.2% in the assay on DU-145 prostate; -54.9% (active) with K-562 leukemia; -82.2% (active) in the assay with MALME-3M melanoma; -0.846% (active) in the assay with MDA-MB-231 breast; -54.6% (active) with RXF 393 renal; 30.7% in the assay on SF-268 CNS. The growth in the assay with SF-295 CNS was -62.9% (active); with SF-539 CNS, -90.7% (active); with M14 melanoma, -80.2% (active); in the assay with HCT-15 colon, -6.94% (active); in the assay with HT29 colon, -13.4% (active); in the assay with SNB-75 CNS it was 9.98% (active). In addition, the growth was 29.9% with SNB-19 CNS; -44.6% (active) in the assay with U251 CNS; 50.7% with PC-3 prostate; -96.6% (active) with SK-MEL-5 melanoma; 44.9% in the assay with UACC-62 melanoma; -74.5% (active) in the assay on LOX IMVI melanoma. Also, the growth in the assay on SK-MEL-28 melanoma was -72% (active).
With `Clc1ccc(/C=C/c2cc(N3CCOCC3)c3cc(Cl)c(Cl)cc3n2)cc1`, the growth with DU-145 prostate is 60.2%; in the assay on K-562 leukemia, 86.3%; in the assay on MALME-3M melanoma, 56%; with MDA-MB-231 breast, 59.3%; in the assay with RXF 393 renal, 81.1%; in the assay on SF-268 CNS, 58%. Further, the growth in the assay with SF-295 CNS was 95.9%; in the assay on SF-539 CNS, 62.3%; with M14 melanoma, 98.5%; in the assay on HCT-15 colon, 97.4%; in the assay on HT29 colon, 93.1%; with SNB-75 CNS, 69.7%. The growth was 108% in the assay on SNB-19 CNS; 81.4% with U251 CNS; 37.2% with PC-3 prostate; 98.6% in the assay on UACC-62 melanoma; 99.6% in the assay on LOX IMVI melanoma; 105% with SK-MEL-28 melanoma.
For `Cc1cc(N(CCNc2ccnc3cc(Cl)ccc23)Cc2ccc3c(c2)OCO3)nc(N2CCCC2)n1`, the growth with DU-145 prostate is 29.7%; in the assay with K-562 leukemia it was -33.2% (active); with MALME-3M melanoma, -72.8% (active); in the assay on MDA-MB-231 breast, -8.4% (active); in the assay on RXF 393 renal it was -70.7% (active); in the assay with SF-268 CNS, 22.8%. Also, the growth was -65.3% (active) in the assay with SF-295 CNS; -93.3% (active) in the assay with SF-539 CNS; -78.2% (active) with M14 melanoma; 0.301% (active) with HCT-15 colon; -10.2% (active) with HT29 colon; -46.7% (active) in the assay on SNB-75 CNS. Further, the growth in the assay on SNB-19 CNS was 26.5%; with U251 CNS, -17.6% (active); in the assay with PC-3 prostate, 36.1%; in the assay with SK-MEL-5 melanoma, -96.9% (active); with LOX IMVI melanoma, -80.9% (active); in the assay with SK-MEL-28 melanoma, -58.7% (active).
As to `Cc1cc2c(-c3nc4ccccn4c3N)c(O)c(O)cc2c(O)c1-c1c(C)cc2c(-c3nc4ccccn4c3N)c(O)c(O)cc2c1O`, the growth is 26% in the assay on DU-145 prostate; 14.6% with K-562 leukemia; -0.749% (active) in the assay with MALME-3M melanoma; 13.6% in the assay on MDA-MB-231 breast; 25.3% in the assay with RXF 393 renal; 20.4% with SF-268 CNS. Besides, the growth is 2.67% (active) in the assay on SF-295 CNS; 14.9% in the assay on SF-539 CNS; 25.1% in the assay on M14 melanoma; 17.8% with HCT-15 colon; 8.01% (active) with HT29 colon; 18% in the assay on SNB-75 CNS. Further, the growth was 8% (active) in the assay with U251 CNS; 16.3% with PC-3 prostate; -7.68% (active) in the assay with SK-MEL-5 melanoma; 5.54% (active) in the assay with UACC-62 melanoma; 7.21% (active) in the assay with LOX IMVI melanoma; 38.3% with SK-MEL-28 melanoma.
Take `CCN1CCN(c2cc(C)nc(N(CCCNc3ccnc4cc(Cl)ccc34)Cc3ccc4c(c3)OCO4)n2)CC1`: the growth in the assay with DU-145 prostate is 20.1%; in the assay on K-562 leukemia it was -30.4% (active); with MALME-3M melanoma, -82.2% (active); in the assay on MDA-MB-231 breast it was -29.5% (active); with RXF 393 renal, -59% (active); in the assay on SF-268 CNS it was -0.704% (active). In addition, the growth with SF-295 CNS is -70% (active); in the assay on SF-539 CNS, -88.6% (active); in the assay with M14 melanoma it was -82.2% (active); in the assay on HCT-15 colon it was 1.33% (active); in the assay with HT29 colon, -12.2% (active); in the assay on SNB-75 CNS it was -15% (active). For the same compound, the growth was -45.4% (active) with U251 CNS; 15.8% in the assay with PC-3 prostate; -95.7% (active) with SK-MEL-5 melanoma; -47.8% (active) in the assay with UACC-62 melanoma; -75% (active) in the assay on LOX IMVI melanoma; -73.6% (active) in the assay with SK-MEL-28 melanoma.
Consider `CC(C)=CCc1cc2c(cc1O)C1=C(C(=O)C3=C(C1=O)S(=O)(=O)CCN3)C(C=C(C)C)O2` (configuration not stated), for which the growth in the assay on DU-145 prostate is -97.1% (active); with K-562 leukemia, 0.919% (active); in the assay on MALME-3M melanoma it was -96.1% (active); in the assay with MDA-MB-231 breast, 1.47% (active); in the assay on RXF 393 renal it was -76.2% (active); with SF-268 CNS, -0.0427% (active). For the same compound, the growth with SF-295 CNS was -65.9% (active); with SF-539 CNS it was -100% (active); with M14 melanoma it was -89.1% (active); with HCT-15 colon, -11.5% (active); in the assay on HT29 colon it was -30.5% (active); in the assay on SNB-75 CNS it was -81.1% (active). Further, the growth with SNB-19 CNS was -91.1% (active); with U251 CNS, -81.3% (active); in the assay on PC-3 prostate, 10.2%; in the assay on SK-MEL-5 melanoma, -99.5% (active); in the assay with UACC-62 melanoma, -32.3% (active); in the assay on LOX IMVI melanoma, -65.8% (active). The growth in the assay with SK-MEL-28 melanoma was -75.9% (active).
As to `CCN1CCN(c2cc(C)nc(N(CCCNc3ccnc4cc(Cl)ccc34)Cc3cccs3)n2)CC1`, the growth with DU-145 prostate is 26.4%; in the assay on K-562 leukemia, -14.2% (active); with MALME-3M melanoma it was -85.7% (active); in the assay with MDA-MB-231 breast, -20% (active); in the assay on RXF 393 renal, -53.8% (active); with SF-268 CNS it was 7.31% (active). The growth in the assay on SF-295 CNS was -69.4% (active); with SF-539 CNS it was -89.8% (active); with M14 melanoma, -84% (active); in the assay with HCT-15 colon, 3.14% (active); in the assay with HT29 colon, 1.82% (active); in the assay on SNB-75 CNS, -5.92% (active). Further, the growth is 12.5% in the assay on SNB-19 CNS; 0.735% (active) in the assay with U251 CNS; 32.8% in the assay with PC-3 prostate; -97.4% (active) in the assay with SK-MEL-5 melanoma; -19.8% (active) in the assay with UACC-62 melanoma; -73.5% (active) in the assay on LOX IMVI melanoma. For the same compound, the growth with SK-MEL-28 melanoma is -65.9% (active).
